The nature of experiment [1]: qHTS of pediatric cancer cell lines to identify multiple opportunities for drug repurposing: Primary screen for Rh18 cells (AID 1347102). Also: nearly all actives have a fitted effect of over 65% in size. Also: potency is read from the fitted curve at half-maximal effect. The method, boiled down:
(§1)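 Viability after 48 h compound treatment at 37C, 500-1,000 cells/well, read as ATP luminescence with CellTiter-Glo. Primary screens used 11-point (MIPE, 0.78 nM-46 µM) or 8-point (NPC, 0.59 nM-46 µM) final concentrations; follow-up screens used 11-point dilutions.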
(In general: In qHTS, concentration-response curves come from the screen itself.)

The nature of experiment [2]: qHTS of pediatric cancer cell lines to identify multiple opportunities for drug repurposing: Primary screen for OHS-50 cells (AID 1347103). Also: potency is read from the fitted curve at half-maximal effect; nearly all actives have a fitted effect of over 40% in size. The method, boiled down:
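Cells (500-1,000/well) rested 5 h, then received compounds for 48 h; metabolically active cells were measured by CellTiter-Glo luminescence. Final concentrations spanned up to 46 µM (MIPE, 11-point) or 0.59 nM-46 µM (NPC, 8-point) in primary screens, 11-point in follow-ups.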

Experiment [3] is described as follows: qHTS of pediatric cancer cell lines to identify multiple opportunities for drug repurposing: Primary screen for RD cells (AID 1347104). Also: nearly all actives have a fitted effect of over 55% in size. Also: potency is read from the fitted curve at half-maximal effect. The method, boiled down: (§2)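 Primary screen of approved and investigational compounds on cells in growth media at 37 degrees C, 5% CO2. MIPE set at 11-point and NPC set at 8-point dilutions; viability scored by ATP-based luminescence at 48 hours.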

Experiment [4] can be described thus: qHTS of pediatric cancer cell lines to identify multiple opportunities for drug repurposing: Primary screen for control Hh wild type fibroblast cells (AID 1347106).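 Also: series mostly up to about 46 µM; a drop in luminescence marks cytotoxicity and a rise apparent proliferation; nearly all actives have a fitted effect of over 55% in size.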 The method, boiled down: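 Cells (500-1,000/well) in growth media were settled 5 h at 37 degrees C, then given compounds for 48 h. Viability was read as CellTiter-Glo luminescence. Primary runs used MIPE at 11 points (0.78 nM-46 µM) and NPC at 8 points (0.59 nM-46 µM); follow-ups used 11 points.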

The nature of experiment [5]: qHTS of pediatric cancer cell lines to identify multiple opportunities for drug repurposing: Primary screen for Rh30 cells (AID 1347107). Also: nearly all actives have a fitted effect of over 75% in size. Also: potency is read from the fitted curve at half-maximal effect. The method, boiled down: as §1
Experiment [6] in a line: qHTS of pediatric cancer cell lines to identify multiple opportunities for drug repurposing: Primary screen for MG 63 (6-TG R) cells (AID 1347105). Also: nearly all actives have a fitted effect of over 50% in size. Also: potency is read from the fitted curve at half-maximal effect. The method, boiled down:
as §2

Experiment [7] is described as follows: qHTS of pediatric cancer cell lines to identify multiple opportunities for drug repurposing: Primary screen for Rh41 cells (AID 1347108). Also: nearly all actives have a fitted effect of over 70% in size. Also: potency is read from the fitted curve at half-maximal effect. The method, boiled down:
as §2

Experiment [8] is described as follows: qHTS of pediatric cancer cell lines to identify multiple opportunities for drug repurposing: Confirmatory screen for A673 cells (AID 1347110). Also: nearly all actives have a fitted effect of over 65% in size. Also: potency is read from the fitted curve at half-maximal effect. The method, boiled down: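 Viability was read as ATP luminescence (CellTiter-Glo) after 48 h of compound exposure at 37 C in A673 cells seeded at 500-1,000/well. Titrations reached 46 uM final, with 11 points in the confirmatory screen. Concentration-response curves were fitted directly.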

Experiment [9] can be described thus: qHTS of pediatric cancer cell lines to identify multiple opportunities for drug repurposing: Confirmatory screen for BT-12 cells (AID 1347112). Also: nearly all actives have a fitted effect of over 55% in size. The method, boiled down:
as §1

The nature of experiment [10]: qHTS of pediatric cancer cell lines to identify multiple opportunities for drug repurposing: Confirmatory screen for SJ-GBM2 cells (AID 1347116). Also: nearly all actives have a fitted effect of over 60% in size. The method, boiled down:
(§3)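 Viability measured as metabolically active cells via CellTiter-Glo luminescence following 48 hours of compound exposure, 11-point dilutions in confirmatory testing. 500-1,000 cells/well plated 5 hours before dosing; controls were DMSO and 2.3 µM bortezomib.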

Experiment [11] is described as follows: qHTS of pediatric cancer cell lines to identify multiple opportunities for drug repurposing: Confirmatory screen for control Hh wild type fibroblast cells (AID 1347121). Also: nearly all actives have a fitted effect of over 70% in size. The method, boiled down:
as §1

Experiment [12] can be described thus: qHTS of pediatric cancer cell lines to identify multiple opportunities for drug repurposing: Confirmatory screen for NB1643 cells (AID 1347109). Also: nearly all actives have a fitted effect of over 45% in size. The method, boiled down: as §1
A short description of experiment [13]: qHTS of pediatric cancer cell lines to identify multiple opportunities for drug repurposing: Confirmatory screen for LAN-5 cells (AID 1347113). Also: nearly all actives have a fitted effect of over 65% in size. The method, boiled down:
as §1

Experiment [14] in a line: qHTS of pediatric cancer cell lines to identify multiple opportunities for drug repurposing: Confirmatory screen for BT-37 cells (AID 1347117). Also: nearly all actives have a fitted effect of over 55% in size. Also: potency is read from the fitted curve at half-maximal effect. The method, boiled down: as §1
The nature of experiment [15]: qHTS of pediatric cancer cell lines to identify multiple opportunities for drug repurposing: Confirmatory screen for DAOY cells (AID 1347114). Also: nearly all actives have a fitted effect of over 65% in size. Also: potency is read from the fitted curve at half-maximal effect. The method, boiled down: as §3
Experiment [16] in a line: qHTS of pediatric cancer cell lines to identify multiple opportunities for drug repurposing: Confirmatory screen for TC32 cells (AID 1347118). Also: nearly all actives have a fitted effect of over 65% in size. Also: potency is read from the fitted curve at half-maximal effect. The method, boiled down: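 TC32 cells, 500-1,000/well in growth medium, compound-treated 48 h at 37 °C; viability from CellTiter-Glo luminescence. Primary screen: MIPE 11-point (0.78 nM–46 µM final), NPC 8-point (0.59 nM–46 µM final); confirmatory at 11-point dilutions.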

Experiment [17] can be described thus: qHTS of pediatric cancer cell lines to identify multiple opportunities for drug repurposing: Confirmatory screen for U-2 OS cells (AID 1347122). Also: nearly all actives have a fitted effect of over 65% in size. Also: potency is read from the fitted curve at half-maximal effect. The method, boiled down: as §1
Experiment [18] in a line: qHTS of pediatric cancer cell lines to identify multiple opportunities for drug repurposing: Confirmatory screen for SK-N-MC cells (AID 1347111).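 Also: potency is read from the fitted curve at half-maximal effect; cells exposed to compound for 48 h before the readout; nearly all actives have a fitted effect of over 70% in size.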 The method, boiled down:
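SK-N-MC cells at 500-1,000 cells/well in growth media were pre-incubated 5 h, then exposed to compounds at 11-point dilutions for 48 h at 37 degrees C, 5% CO2. Viability was read as CellTiter-Glo luminescence.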

Inconclusive results are not listed. Calls of active or inactive are those of the source. Calls follow the shape of the dose curve; as a rule, active = well fitted curve in the direction sought with a large enough effect; inconclusive = small, poorly fitted or top-dose-only effect, or another doubt; inactive = no such curve, though single readings can be large; an effect the other way counts as inactive or inconclusive.

In the case of `O=C1Nc2ccc(Cl)cc2C(C#CC2CC2)(C(F)(F)F)O1` (stereo not drawn), the Potency entry in experiment [1], in experiment [4] and in [5] was “inactive” in each case. In addition, the Potency in experiment [2] was 21.7 µM (active); in experiment [3], 41.8 µM (active).
As for `Cc1ccc(/C=N/NC(=O)c2ccccc2Oc2ccccc2)o1`, the Potency entry in experiment [1], in experiment [6] and in [4] was “inactive” in each case. In addition, in [2], the Potency is 21.7 µM (active).
In the case of `O=C(O)c1c(Cl)c(Cl)c(Cl)c(Cl)c1-c1c2cc(I)c(=O)c(I)c-2oc2c(I)c(O)c(I)cc12`, the Potency in [2] was 7.69 µM (active).
As for `CO[C@H]1C[C@@H]2CC[C@@H](C)[C@@](O)(O2)C(=O)C(=O)N2CCCC[C@@H]2C(=O)O[C@H]([C@H](C)C[C@@H]2CC[C@H](OCCO)[C@H](OC)C2)CC(=O)[C@H](C)C=C(C)[C@@H](O)[C@@H](OC)C(=O)[C@H](C)C[C@H](C)C=CC=CC=C1C`, the results for the Potency in experiment [2] and in experiment [7] were 6.11 µM (active) and 1.18 µM (active), respectively. In addition, the Potency result in experiment [6], in experiment [5], in experiment [8], in experiment [9], in experiment [10] and in experiment [11] was “inactive” in each case.
In the case of `O=c1cc(-c2ccccc2)oc2cc(O)c(O)c(O)c12`, the Potency result in experiment [3], in experiment [6] and in experiment [4] was “inactive” throughout.
For `CC(C)[C@H](CO)Nc1nc(Nc2ccc(C(=O)O)c(Cl)c2)c2ncn(C(C)C)c2n1`, the Potency entry in experiment [1], in experiment [6], in experiment [4] and in [5] was “inactive” each time.
In the case of `O=C1c2c(O)cc(O)cc2O[C@H](c2cc(O)c(O)c(O)c2)[C@H]1O`, the Potency entry in [4] and in experiment [5] was “inactive” each time.
Regarding `O=c1cc(CN2CCOCC2)occ1OCCCCCSc1ccnc2cc(C(F)(F)F)ccc12`, the Potency in experiment [2] was 15.3 µM (active). Besides, the Potency entry in experiment [6] and in experiment [5] was “inactive” in each case.
`CCOC(CN1C(=O)[C@](CC(=O)Nc2ccc(C)cc2)(NC(=O)Nc2ccc(C)cc2)c2ccccc21)OCC`: the Potency result in [1], in experiment [4] and in experiment [5] was “inactive” throughout.
Regarding `COc1ccc2c(Oc3ccc(NC(=O)c4c(C)n(CC(C)(C)O)n(-c5ccccc5)c4=O)cc3F)ccnc2c1`, the Potency is 21.7 µM (active) in experiment [2] and 14.7 µM (active) in [8]. The Potency result in experiment [4], in experiment [12], in experiment [9], in experiment [13], in experiment [14] and in [11] was “inactive” each time.
On to `CC1(C)S[C@H]2[C@H](NC(=O)[C@@H](N)c3ccc(O)cc3)C(=O)N2[C@@H]1C(=O)O`, for which the Potency in experiment [1] is 2.96 µM (active); in experiment [3], 2.96 µM (active); in [6], 3.72 µM (active); in [7], 3.72 µM (active). Besides, the Potency entry in experiment [4], in [12], in [8], in experiment [9], in experiment [13] and in [15] was “inactive” throughout. In addition, the Potency result in experiment [10], in [14], in experiment [16], in experiment [11] and in [17] was “inactive” in each case.
With `CC=C(C)C(=O)O[C@H]1C(C)=C[C@]23C(=O)[C@@H](C=C(CO)[C@@H](O)[C@]12O)[C@H]1[C@@H](C[C@H]3C)C1(C)C`, the Potency in [2] was 21.7 µM (active); in [17], 0.0233 µM (active). For the same molecule, the Potency result in experiment [5], in [12], in experiment [9], in experiment [10], in experiment [14] and in experiment [11] was “inactive” in each case.
Turning to `COc1cc(N2CCC(N3CCN(C)CC3)CC2)ccc1Nc1ncnc(Nc2ccccc2S(=O)(=O)C(C)C)n1`, the Potency result in experiment [6] and in [4] was “inactive” in each case. Moreover, the Potency in [5] and in experiment [7] was 5.26 µM (active) each time.
As for `CO[C@H]1C[C@@H]2CC[C@@H](C)[C@@](O)(O2)C(=O)C(=O)N2CCCC[C@@H]2C(=O)O[C@H]([C@H](C)C[C@@H]2CC[C@H](OC(=O)C(C)(CO)CO)[C@H](OC)C2)CC(=O)[C@H](C)C=C(C)[C@@H](O)[C@@H](OC)C(=O)[C@H](C)C[C@H](C)C=CC=CC=C1C`, the Potency was 29.6 µM (active) in experiment [1] and 14.8 µM (active) in experiment [7]. Further, the Potency result in experiment [4] is “inactive”.
As for `Clc1cc(Cl)cc(CNc2ncncc2-c2ccc3c(c2)OCO3)c1`, the Potency entry in experiment [4] and in [5] was “inactive” in each case.
`CNC1CCC(N(Cc2cccc(-c3ccncc3)c2)C(=O)c2sc3c(F)ccc(F)c3c2Cl)CC1` (stereo not drawn): the Potency in experiment [2] is 24.3 µM (active); in [3], 10.5 µM (active); in [6] it was 23.5 µM (active); in experiment [7], 18.7 µM (active); in experiment [8] it was 20.8 µM (active); in experiment [18], 11.7 µM (active). For the same molecule, the Potency in experiment [15] is 20.8 µM (active); in experiment [14], 20.8 µM (active); in experiment [16], 13.1 µM (active).
In the case of `N[C@@]1(C(=O)O)CS(=O)(=O)[C@H]2[C@H](C(=O)O)[C@H]21`, the Potency entry in experiment [1], in experiment [6], in [4], in [5], in [7] and in [8] was “inactive” each time. In addition, the Potency result in experiment [15], in experiment [11] and in experiment [17] was “inactive” each time. Also, the Potency in [18] is 0.0465 µM (active); in [14], 0.737 µM (active); in [16], 0.0522 µM (active).
With `CO[C@H]1C(=O)[C@]2(C)[C@@H](OC)C[C@H]3OC[C@@]3(OC(C)=O)[C@H]2[C@H](OC(=O)c2ccccc2)[C@]2(O)C[C@H](OC(=O)[C@H](O)[C@@H](NC(=O)OC(C)(C)C)c3ccccc3)C(C)=C1C2(C)C`, the Potency in experiment [2] was 0.685 µM (active); in experiment [7], 0.001 µM (active); in experiment [8], 0.0059 µM (active); in experiment [18] it was 0.0033 µM (active); in experiment [16], 0.0033 µM (active); in [17], 0.0185 µM (active). Besides, the Potency result in experiment [4], in [5], in experiment [13], in [10] and in experiment [11] was “inactive” throughout.
Regarding `CN(C)Cc1ccc(-c2nc3cccc4c3n2CCNC4=O)cc1`, the Potency entry in [1], in experiment [6], in experiment [5] and in [7] was “inactive” in each case. Moreover, the Potency in [3] was 16.6 µM (active).
In the case of `Cc1c(NC(=O)c2ccc(C(C)(C)C)cc2)cccc1-c1cn(C)c(=O)c(Nc2ccc(C(=O)N3CCOCC3)cc2)n1`, in experiment [2], the Potency is 24.3 µM (active). The Potency entry in [6] and in [4] was “inactive” in each case.

The values above are taken from PubChem BioAssay (NCATS).
